Reference: PubChem BioAssay AID540364 (The Scripps Research Institute Molecular Screening Center, 2011)
Hit rate of the full screen: of about 360,000 compounds, about 2,000 (0.56%) were called active.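 How the source made its calls: active means activation above the average of all compounds screened plus 3 SD, cutoff fixed separately per campaign (cut at about 7.5% in these data); inactive means the rest.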 Shown is part of a subset that was picked to be rich in actives.

assay: GAA850 frataxin promoter reporter upregulation – cell-based, luciferase luminescence, HEK293 lucGAA850, primary screen (AID 540364); conditions: HEK293 lucGAA850 FXN promoter luciferase reporter, 24 h; at 6 µM; active compounds read high; percent of 10 µM SAHA response;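 further: 0% = DMSO wells and 100% = 10 µM SAHA wells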

Row | Structure (SMILES) | activation
1 | CCOCCCNC(=O)C(NC(=O)CNC(=O)c1ccccc1)c1ccc(C)cc1 (centres undefined) | 1.83% (inactive)
2 | Cc1cccc([C@@H]2[C@@H]3C(=O)N(Cc4ccccc4)C(=O)[C@@H]3[C@]3(Cc4ccc(Cl)cc4)C(=O)N(c4cccc(Cl)c4)C(=O)N23)c1 | 0.5% (inactive)
3 | O=C(NCc1cccnc1)Nc1cccc(NC(=O)NCc2cccnc2)c1F | 0.81% (inactive)
4 | CC1(C(=O)N/N=C/c2cc3c(cc2Br)OCO3)CC1(Br)Br (centres undefined) | 8.27% (active)
5 | O=C(Nc1ccccc1N1CCCC1)c1ccc2ccccc2c1 | 1.86% (inactive)
6 | CCc1ccc2nc3sc(C(=O)Nc4nnc(CC)s4)c(N)c3cc2c1 | 3.44% (inactive)
7 | O=C1CCN(C(=O)Nc2ccccc2)N1 | -0.46% (inactive)
8 | COC(=O)[C@]1(Cc2ccccc2)N[C@H](CN(C)S(=O)(=O)c2ccc(OC(F)(F)F)cc2)[C@@H]2C(=O)N(Cc3ccccc3)C(=O)[C@@H]21 | -3.69% (inactive)
9 | CCOCCOCCC(C(=O)O)P(=O)(c1ccccc1)c1ccccc1 (centres undefined) | -1.43% (inactive)
10 | CC(=O)Nc1cccc(-c2nc3ccccc3s2)c1C | 1.28% (inactive)
11 | Nc1nc(NCCCN2CCOCC2)nc(Nc2ccccc2)c1[N+](=O)[O-] | 0.67% (inactive)
12 | CSc1ccc(-c2c(C#N)c(N)nc3c2c(C)nn3-c2ccccc2)cc1 | 0.67% (inactive)
13 | COC(=O)[C@]1(Cc2ccccc2)N[C@H](CN(C)S(=O)(=O)c2ccc(F)cc2)[C@@H]2C(=O)N(Cc3ccccc3)C(=O)[C@@H]21 | -3.95% (inactive)
14 | COc1ccc(C#Cc2c(-c3ccc(OC)cc3)oc3ccc(-c4ccc5c(c4)OCO5)cc23)cc1 | 0.99% (inactive)
15 | Cc1cc(=O)oc(C)c1C(=O)NCCN(C)Cc1ccccc1 | 1.1% (inactive)
16 | Cc1ccc(S(=O)(=O)N(C)C)cc1NC(=O)C(C)OC(=O)c1ccc2ccccc2n1 (centres undefined) | 0.74% (inactive)
17 | CC1(Cc2cccc(C#N)c2)C(=O)Nc2ccc(-c3cccc(C(F)(F)F)c3)cc21 (centres undefined) | 11.2% (active)
18 | CC1CCc2c(sc3nc4n(c(=O)c23)CCS4)C1 (centres undefined) | 3.94% (inactive)
19 | COCCC(=O)Nc1ccc2c(c1)CN(C(=O)CCOC)CC2 | 0.49% (inactive)
20 | CCC(C)(C(=O)NC1CCCC1)N(C(=O)CNC(C)=O)c1ccc(C)cc1 (centres undefined) | -0.84% (inactive)
21 | COc1ccc2[nH]c(=O)c(CN(Cc3nnnn3CCc3ccccc3)CC3CCCO3)cc2c1 (centres undefined) | 7.67% (active)
22 | COc1cc(C#Cc2ccc3cc(CCCO)oc(=O)c3c2)cc(OC)c1 | 7.61% (active)
23 | O=[N+]([O-])c1ccc(C=Nc2ccc(Cl)cc2Cl)s1 | 9.39% (active)
24 | O=C(NCCN1CCOCC1)c1ccccc1N1C(=O)[C@@H]2Cc3c([nH]c4ccccc34)C(c3cccc(Cl)c3)N2C1=O (some centres undefined) | -10.6% (inactive)
25 | O=C1CSC2=NCN(c3ccccc3)CN12 | 1.46% (inactive)
26 | Cc1cccc(-n2c(Cc3cc(=O)[nH]c(=O)[nH]3)nnc2SCC(=O)Nc2cccc(C(F)(F)F)c2)c1 | 0.62% (inactive)
27 | COc1cc(OC)cc(-c2c(-c3cccs3)c3cc(-c4ccc(OC)cc4F)ccc3n2C)c1 | 0.9% (inactive)

Row | Structure (SMILES) | activation
28 | CC12CCC(=O)C=C1CCC1C2C(O)CC2(C)C1CCC2(O)C(O)CO (centres undefined) | 0.74% (inactive)
29 | COc1ccc(NC(=O)CSc2nc(SC)ns2)c(OC)c1 | 7.6% (active)
30 | Cc1cc(C(=O)N2CCN(c3ccccn3)CC2)c(C)o1 | 1.36% (inactive)
31 | O=C(CC1C(=O)NCCN1C(=O)c1ccc([N+](=O)[O-])cc1)Nc1cccc(Cl)c1 (centres undefined) | 0.62% (inactive)
32 | COc1cc(Cn2c3ccc(NC(=O)CC(C)c4ccccc4)cc3c(=O)n2C)ccc1F (centres undefined) | -0.13% (inactive)
33 | CN1CCCc2cc(C#N)c(=O)[nH]c21 | -0.22% (inactive)
34 | CCc1nnc(NC(=O)CSc2nnnn2-c2cccc(C(C)=O)c2)s1 | 0.27% (inactive)
35 | Cc1ccc(S(=O)(=O)N(CCc2ccccc2)c2ccc3c(c2)C2CC3CCN2C(=O)OCc2ccccc2)cc1 (centres undefined) | 0.17% (inactive)
36 | Fc1ccc2nc(N3CCCCC3)sc2c1 | 8.32% (active)
37 | COc1ccc(-c2cc(C(F)(F)F)nc(S(C)(=O)=O)n2)cc1OC | 16.9% (active)
38 | CCCCNC(=O)N(O)C1N(/N=C/c2ccccc2O)C(=S)SC1(C)C (centres undefined) | 14.4% (active)
39 | Cc1ccn2c(-c3csc(Nc4ccc(C(=O)O)cc4)n3)c(C)nc2c1 | 1.81% (inactive)
40 | Cc1ccc(C2Nc3cccc4cccc(c34)N2)cc1 | 14.9% (active)
41 | Cc1ccc(C(=O)NNC(=O)c2cc3cc4ccccc4nc3s2)cc1 | -0.4% (inactive)
42 | Cc1c(-c2ccccc2)nc(N)c(C#N)c1-c1cccs1 | 8.43% (active)
43 | CC1(C)CC(=O)CC2(C1)NCC(c1ccccc1Cl)c1c2[nH]c2ccccc12 (centres undefined) | -7.14% (inactive)
44 | Fc1ccccc1/C=N/Nc1cc(N2CCCCC2)ncn1 | 8.75% (active)
45 | O=C(CCN1C(=O)c2ccncc2C1=O)Nc1ccc2c(c1)OCCO2 | -1.17% (inactive)
46 | CCc1ccc(N(CC(=O)NCc2cccnc2)S(=O)(=O)c2ccccc2)cc1 | -0.07% (inactive)
47 | CCOC(=O)C1Cn2c(nc3c(c2=O)C(C)(CC)Cc2ccccc2-3)S1 (centres undefined) | 1.17% (inactive)
48 | Cc1noc(C)c1NC(=O)Nc1ccc2c(c1)C(=O)N([C@H](C)CO)C[C@H](C)[C@@H](CN(C)S(=O)(=O)c1cn(C)cn1)O2 | 0.14% (inactive)
49 | Cc1ccc(-c2ccc(CN3C(C(C)C)C(=O)N(Cc4cn(CCC5OCCO5)nn4)CCS3(=O)=O)cc2)cc1 (centres undefined) | -0.96% (inactive)
50 | O=C(NCCc1ccc(F)cc1)c1ccc2nccnc2c1 | 3.24% (inactive)
51 | CC(C)(C)N1C(=O)[C@H]2[C@@H](c3ccc(Br)cc3)N3C(=O)N(c4cccc(Cl)c4)C(=O)[C@@]3(C)[C@H]2C1=O | 14.1% (active)
52 | CCN1C(=NCCc2cccnc2)N[C@@H](c2ccccc2)[C@H](C(=O)OC)[C@H]1C | 1.66% (inactive)
53 | CC(=O)N1c2ccc(S(=O)(=O)N3CCCC(C(=O)Nc4cccc(F)c4)C3)cc2CC1C (centres undefined) | 1.26% (inactive)
54 | CCc1nnc(NC(=O)CSc2nnc(COc3ccc(C#N)cc3)n2-c2ccccc2)s1 | 0.66% (inactive)
